Assay results reported in PubChem BioAssay (EPA / NIEHS).
The source made the active and inactive calls. How the source made its calls: active means hit-call score of the fitted dose curve at least 0.9, where 1 is the maximum; inactive means score below 0.9.

assay: CCTE_Mundy_HCI_Cortical_NOG_BPCount: CCTE's Neurite Outgrowth Assay in rat cortical cells for Branch Point Count, Mundy Lab (AID 2284237);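 on AC50: branch points counted about two days after chemical exposure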
Protocol: CCTE_Mundy_HCI_Cortical_NOG is a multiplexed, cell-based-readout assay that uses rat primary cortical cells with measurements taken at 50.33 hours after chemical dosing in a microplate: 96-well plate.CCTE_Mundy_HCI_Cortical_NOG_BPCount is one of four components of the CCTE_Mundy_HCI_Cortical_NOG assay. It measures neurite outgrowth related to the number of branch points using High Content Imaging of fluorescently labelled markers.[…] Using a type of morphology reporter, loss -of-signal activity can be used to understand developmental effects.
Exposure starts 2 hours post-plating by adding 10 ul of the working solution to 90 ul of media in the wells for a 1/10 dilution. Forty-eight hours after chemical treatment cells are fixed by direct addition of 100 ul of warm (37C) Dulbecco's phosphate buffered saline (DPBS) fixative solution containing 8% paraformaldehyde, 8% sucrose, and 0.1% of 3 mg/ml Hoechst 33342 into each well. Primary antibodies are prepared by dilution in Immunocytochemical Staining Buffer (ISB), 10X Dulbecco's PBS, 0.1% Saponin, 5% Bovine Serum Albumin, 0.5% NaN3 (Sodium Azide) and betaIII-tubulin (rabbit anti-betaIII-tubulin, 1:800) followed by Alexa Fluor-488 secondary (1:500) to label neuronal cell bodies and neurites. A Cellomics ArrayScan VTi HCS Reader is used for automated image acquisition and analysis of neurite outgrowth.

Compound | AC50 | outcome
COC(=O)N(OC)c1ccccc1COc1ccn(-c2ccc(Cl)cc2)n1 | 116 nM (active) | –
C=CC1(C)OC(=O)N(c2cc(Cl)cc(Cl)c2)C1=O (centres undefined) | – | inactive
CO/C=C(/C(=O)OC)c1ccccc1Oc1cc(Oc2ccccc2C#N)ncn1 | 2230 nM (active) | –
COP(=S)(OC)Oc1nc(Cl)c(Cl)cc1Cl | 24100 nM (active) | –
C=CCC1=C(C)[C@@H](OC(=O)[C@@H]2[C@@H](C=C(C)C)C2(C)C)CC1=O | – | inactive
CCCCOC(=O)c1ccccc1C(=O)OCCCC | – | inactive
Cc1ccc(-c2c(Cl)nc(C#N)n2S(=O)(=O)N(C)C)cc1 | 78000 nM (active) | –
CNC(=O)ON=CC(C)(C)SC | – | inactive
CC(C)(C)c1ccc(CSc2cnn(C(C)(C)C)c(=O)c2Cl)cc1 | 2.99 nM (active) | –
COP(N)(=O)SC (centres undefined) | – | inactive
N#Cc1nn(-c2c(Cl)cc(C(F)(F)F)cc2Cl)c(N)c1S(=O)C(F)(F)F (centres undefined) | – | inactive
CN(C)C(=S)SSC(=S)N(C)C | 55 nM (active) | –
C=CCC1=C(C)C(OC(=O)C2C(C=C(C)C)C2(C)C)CC1=O (centres undefined) | – | inactive
CCCCNC(=O)n1c(NC(=O)OC)nc2ccccc21 | 10300 nM (active) | –
